Measured values reported in PubChem BioAssay (NCATS).
Records with an inconclusive call do not appear. A number with no mark means an inactive call. Calls of active or inactive are those of the source. Calls come from the whole dose curve; as a rule, active = well fitted inhibition curve with a large enough effect; inconclusive = small, poorly fitted or top-dose-only effect; inactive = flat fitted curve, though single readings scatter.

The compounds below were run against Glutathione peroxidase 1 (Homo sapiens) (UniProt P07203) (assay: Primary qHTS Assay for Inhibitors of Recombinant Selenoprotein Glutathione Peroxidase 1 (GPX1) (AID 1845191; note: nearly all actives have a fitted effect of over 65% in size)). Conditions: recombinant GPX1, GR-coupled NADPH fluorescence, 15 min; series mostly up to 48.8 µM; activity, negative = inhibition: at the top concentration.
Glutathione peroxidase 1 (Homo sapiens), sequence (P07203 whole entry, looked up): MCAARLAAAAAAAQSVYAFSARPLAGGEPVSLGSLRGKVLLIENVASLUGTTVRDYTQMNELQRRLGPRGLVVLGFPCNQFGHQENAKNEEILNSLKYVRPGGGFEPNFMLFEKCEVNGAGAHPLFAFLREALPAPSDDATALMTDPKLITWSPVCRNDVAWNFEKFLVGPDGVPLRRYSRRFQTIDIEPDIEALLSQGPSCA
From the text: Assay Provider: Elias S.J. Arner MD PhD.
Department of Medical Biochemistry and Biophysics
Karolinska Institutet, Solna, Stockholm, Sweden
Selenoprotein glutathione peroxidases (GPX), like the ubiquitously expressed GPX1 and the ferroptosis modulator GPX4, enact their antioxidant activities by reducing hydroperoxides using glutathione. […] GPX1 and GPX4 inhibitors have thus shown promise as anti-cancer agents. Existing inhibitors are often promiscuous, or modulate GPX activity only indirectly, so novel direct inhibitors identified through screening against GPX1 and GPX4 could be valuable. Here, we developed optimized glutathione reductase (GR)-coupled GPX assays for the biochemical high-throughput screen (HTS) of almost 12,000 compounds with known mechanisms of action. Initial hits were triaged using a GR counter-screen, assessed for isoform specificity using a separate GPX2 assay, and were assessed for general selenocysteine-targeting activity using a thioredoxin reductase (TXNRD1) assay. With this suite of assays, we identified novel GPX1/GPX2- and GPX4-specific inhibitors and can here present a validated pipeline for future discovery research for selenoprotein-targeting agents.
SEQUENCE No. (e.g., 1, 2, 3, etc.); […] (e.g., Cells, Incubation, Reagent, etc.); VALUE; DESCRIPTION.
1; Reagent 1; 3 uL; GPx1 enzyme or no enzyme control in 1536-well, black, solid Greiner assay plate.
2; Compound; 25 nL; Kalypsis pin tool (Wako USA) equipped with a 1536-well pin head.
3; Incubation; 30 min; room temperature.
4; Reagent 2; 1 uL; 10 nM GPX1, 1 mM GSH, 0.5 mM CHP, 0.5 mM NADPH, 100 nM GR, 0.01% BSA substrate
5; Detection; Fluorescence; ViewLux microplate reader, excitation 340 nm and emission 450 nm.
6; Incubation; 15 min; room temperature.
7; Detection; Fluorescence; ViewLux microplate reader, excitation 340 nm and emission 450 nm.
NOTES (numbers refer to Sequence numbers above)
1. 3 uL of 16.66 nM GPX1 and 0.016% BSA in assay buffer (50 mM Tris-HCl, 2 mM EDTA (pH 7.5), 150 mM NaCl) was added to columns 3-48 of 1536-well assay plates using a BioRAPTR Flying Reagent Dispenser (Let's Go Robotics (LGR), Carlsbad, CA). A no-enzyme control (0.01% BSA in TES assay buffer) was added to columns 1-2.
2. 25 nL of test compounds and DMSO controls were added to each well with a pin tool (Kalypsys).
3. The assay plates were incubated for 30 minutes at room temperature.
4. 1 uL of master mix (500 nM glutathione reductase (GR), 5 mM reduced glutathione (GSH), 2.5 mM NADPH in assay buffer) was added. 1 uL of cumene hydroperoxide (CHP) ([2.5 mM] in 50% EtOH) was then added within 5 minutes to initiate the reaction. Final concentrations were: 10 nM GPX1, 1 mM GSH, 0.5 mM CHP, 0.5 mM NADPH, 100 nM GR, 0.01% BSA.
5. Initial fluorescence readout (t=0) at 340/450 nm was measured using a ViewLux multimodal detector (PerkinElmer, Waltham, MA).
7. Endpoint fluorescence readout (t=15) at 340/450 nm was measured 15 min after room temperature incubation.
% is set by controls: 0 for no effect and ±100 for the full control effect.

SMILES | Potency | activity, negative = inhibition | outcome
OC[C@H]1O[C@@H](OCCc2ccc(O)cc2)[C@H](O)[C@@H](O)[C@@H]1O | inactive | – | –
CC(=O)c1cnc2ccc(-c3cc(Cl)c(O)c(Cl)c3)nc2c1NC1CCC(CN(C)C)CC1 (stereo not given) | – | 2.12% [at 9.52 µM] | –
CC(C)C(C#N)O[C@@H]1O[C@H](CO[C@@H]2OC[C@](O)(CO)[C@H]2O)[C@@H](O)[C@H](O)[C@H]1O (stereo not given in full) | – | -4.41% [at 27.7 µM] | –
CC(C)CC(=O)OC[C@H]1O[C@@](COC(=O)CC(C)C)(O[C@H]2O[C@H](CO)[C@@H](O)[C@H](O)[C@H]2O)[C@@H](OC(=O)CC(C)C)[C@@H]1OC(=O)CC(C)C | – | – | inactive [at 15.3 µM]
CC12CC34C=CC(=O)C(C)(CCC(=O)O)C3C(CC1C4)O2 (stereo not given) | – | 1.14% | –
COc1cc([C@@H]2Oc3c(OC)cc(CCCO)cc3[C@@H]2CO[C@@H]2O[C@H](CO)[C@@H](O)[C@H](O)[C@H]2O)ccc1O | – | -11.2% [at 27.7 µM] | –
CC1=C(CC(=O)O)c2cc(F)ccc2C1=Cc1ccc(S(C)(=O)=O)cc1 | – | – | inactive
O=C(c1ccc(C#Cc2cccc(F)c2)cn1)N1CC2CC2C1 (stereo not given) | – | – | inactive
C[C@@H]1O[C@@H](O[C@H]2[C@H](OC(=O)C34CCC(C)(C)CC3C3=CCC5C6(C)CC(O)C(O[C@@H]7O[C@H](CO)[C@@H](O)[C@H](O)[C@H]7O)C(C)(C(=O)O)C6CCC5(C)C3(CO)CC4)O[C@H](C)[C@H](O)[C@@H]2O)[C@H](O)[C@H](O)[C@H]1O[C@@H]1OC[C@@H](O)[C@H](O)[C@H]1O (stereo not given in full) | – | – | inactive [at 15.3 µM]
COc1c2c(c(C)c3c1C(=O)OC3)OC1(C)CC(O)C3(O)C(C)(C)OC(=O)CCC3(C)C1C2 (stereo not given) | – | – | inactive [at 27.7 µM]
CC(=O)OCC1=C[C@H](O)[C@@H]2C(C(=O)O)=CO[C@@H](O[C@@H]3O[C@H](CO)[C@@H](O)[C@H](O)[C@H]3O)[C@H]12 | – | -3.82% [at 27.7 µM] | –
COC(=O)[C@@]1(C)CC[C@]2(C(=O)O[C@@H]3O[C@H](CO)[C@@H](O)[C@H](O)[C@H]3O)CC[C@]3(C)C(=CCC4[C@@]5(C)CC[C@H](O[C@@H]6O[C@H](C(=O)O)[C@@H](O)[C@H](O)[C@H]6O)C(C)(C)C5CC[C@]43C)[C@@H]2C1 (stereo not given in full) | – | -18% [at 15.3 µM] | –
COC(F)(F)C(Cl)Cl | – | – | inactive
CC1C(=O)CC2C3C(O)CC(C(=O)O)C12CC3(C)C (stereo not given) | – | – | inactive
O=C(O)CCc1cc2ccoc2cc1O[C@@H]1O[C@H](CO[C@@H]2OC[C@](O)(CO)[C@H]2O)[C@@H](O)[C@H](O)[C@H]1O | – | -3.44% [at 27.7 µM] | –
COC(=O)C1=COC(OC2OC(CO)C(O)C(O)C2O)C2C1CC(OC(=O)C(O)CC(=O)O)C2C (stereo not given) | – | 2.78% [at 27.7 µM] | –
C[C@@H]1C[C@H]2[C@@H]3CCC4=CC(=O)C=C[C@]4(C)[C@@]3(F)[C@@H](O)C[C@]2(C)[C@@]1(O)C(=O)COP(=O)(O)O | inactive | – | –
C=CC(C)(O)CC/C=C(/C)C(=O)OC1C(OC2OCC(OC3OC(CO)C(O)C(O)C3O)C(OC3OCC(O)C(OC4OC(C)C(O)C(O)C4O)C3O)C2O)COC(OC(=O)C23CCC(C)(C)CC2C2=CCC4C5(C)CCC(OC6OC(CO)C(OC7OC(CO)C(O)C(OC8OCC(O)C(O)C8O)C7O)C(O)C6O)C(C)(C)C5CCC4(C)C2(C)CC3O)C1O (stereo not given) | – | -7.71% [at 9.52 µM] | –
C[C@H]1CC[C@@]2(OC1)O[C@H]1CC3C4CC=C5C[C@H](O)C[C@@H](O[C@@H]6O[C@@H](C)[C@H](O)[C@@H](O)[C@H]6O[C@@H]6O[C@@H](C)[C@H](O)[C@@H](O)[C@H]6O)[C@]5(C)C4CC[C@]3(C)[C@H]1[C@@H]2C (stereo not given in full) | – | -9.28% [at 15.3 µM] | –
Cc1ncc([N+](=O)[O-])n1CC(O)CN1CCOCC1 (stereo not given) | – | 0.825% | –

SMILES | Potency | activity, negative = inhibition | outcome
COc1cc2c(cc1OC)CN(C(=O)[C@@H](NCc1ccncc1)C(C)(C)C)CC2 | – | – | inactive
CC(=O)OC[C@]12[C@H](OC(C)=O)C(=O)[C@@H]3[C@@H](OC(C)=O)[C@@]14O[C@@]3(C)COC(=O)c1cccnc1[C@@H](C)[C@H](C)C(=O)O[C@@H]([C@H](OC(C)=O)[C@@H]2OC(C)=O)[C@]4(C)O | – | -18.2% [at 15.3 µM] | –
COC(=O)[C@]12C(=O)C(C)=C(O)[C@@]1(C)C(C)=CC1[C@@]34CC[C@@H](OC(C)=O)C(C)(C)C3[C@H](C[C@]12C)OC4=O (stereo not given in full) | – | -2.82% [at 27.7 µM] | –
CC1=CC(=O)C2C(C)(C)CC(O)CC2(C)C1CO (stereo not given) | – | – | inactive
O=C1Nc2ccc(O)cc2O[C@H]1O[C@@H]1O[C@H](CO)[C@@H](O)[C@H](O)[C@H]1O | – | 0.306% [at 27.7 µM] | –
c1nc(NC2CCCCCC2)c2cc(CNC[C@H]3CCCO3)sc2n1 | – | -13.2% | –
CO[C@@H]1CC[C@H](OC[C@]2(COC(=O)c3ccc(C)[nH]3)[C@H](OC(C)=O)CC[C@@]3(C)[C@@H]4CC=C(C)[C@@H](C5=C(O)C(=O)OC5O)[C@]4(C)CC[C@@H]32)O[C@H]1C (stereo not given in full) | – | – | inactive [at 15.3 µM]
CC1=C2C(=O)C=C(CO)[C@@H]2[C@H]2OC(=O)[C@H](C)[C@@H]2[C@@H](O)C1 | – | -9.08% | –
CC1(C)CC[C@]2(C(=O)O[C@@H]3O[C@H](CO)[C@@H](O)[C@H](O)[C@H]3O)CC[C@]3(C)C(=CCC4[C@@]5(C)C[C@@H](O)[C@H](O)[C@@](C)(CO)C5CC[C@]43C)C2C1 (stereo not given in full) | – | – | inactive [at 15.3 µM]
Cc1cc(C)cc(NC(=O)Cc2ccc(OC(C)(C)C(=O)O)cc2)c1 | – | – | inactive
C=C1CC[C@H]2[C@@](C)(CCC(O)[C@@]2(C)CO)[C@@H]1C/C=C(/C(=O)O)C(O)CO (stereo not given in full) | – | – | inactive [at 27.7 µM]
COC(=O)[C@H]1[C@H]2C[C@@H]3c4[nH]c5ccccc5c4CCN3C[C@H]2C[C@@H](OC(=O)c2cc(OC)c(OC)c(OC)c2)[C@@H]1OC | – | -24.2% | –
C[C@@H]1O[C@@H](O[C@H]2[C@H](O[C@H]3[C@H](O[C@H]4CC[C@@]5(C=O)C(CC[C@]6(C)C5CC=C5C7CC(C)(C)C[C@@H](O)[C@]7(C)CC[C@]56C)C4(C)C)O[C@H](C(=O)O)[C@@H](O)[C@@H]3O)OC[C@@H](O)[C@@H]2O)[C@H](O)[C@H](O)[C@H]1O (stereo not given in full) | – | -19.6% [at 15.3 µM] | –
CC(C)C1=CC2=CCC3[C@](C)(CCC[C@@]3(C)C(=O)O)C2CC1O (stereo not given in full) | – | -7.76% [at 27.7 µM] | –
O=C(/C=C/c1ccc(O)cc1)OCC1=CC2OC(=O)C3=CO[C@@H](O[C@@H]4O[C@H](CO)[C@@H](O)[C@H](O)[C@H]4O)[C@H]1[C@@H]32 (stereo not given in full) | – | – | inactive [at 27.7 µM]
CC(C)(C)NCc1cc(Nc2ccnc3cc(Cl)ccc23)c2c(c1O)CCCC2 | – | -7.83% [at 0.4 µM] | –
COc1cc(C(=O)OC[C@H]2O[C@H](O[C@@]3(CO)O[C@@H](CO)[C@H](O)[C@H]3O)[C@H](O)[C@@H](O)[C@@H]2O)ccc1O | – | – | inactive [at 27.7 µM]
OC[C@H]1O[C@@H](n2cnc3c(NCc4ccc(O)cc4)ncnc32)[C@H](O)[C@@H]1O | – | -7.41% | –
O=C1NC(Cc2ccc(O)cc2)C(=O)N2CCCC12 (stereo not given) | – | 2.52% | –
CCN[C@@H]1C[C@H](N)[C@@H](O[C@H]2OC(CN)=CC[C@H]2N)[C@H](O)[C@H]1O[C@H]1OC[C@](C)(O)[C@H](NC)[C@H]1O | inactive | – | –
